A selection: hits, their analogues and other compounds. The true share with any hit is near 11%.
PNC inhibitor = perinucleolar compartment assembly inhibition; 140,000 tested, 3.1% active; activity change (PNC), negative = inhibition, % at 10 µM; PC3M PTB-GFP, PNC prevalence imaging, 16 h; stronger effect = lower value;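 active = readout at or below -70, meaning at least 70% loss of cells showing the perinucleolar compartment, a nuclear body marking cancer cells; inconclusive = readout between -30 and a set limit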;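 note: plate controls were DMSO wells for no effect and camptothecin positive control wells for full effect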
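PC3M cells stably expressing PTB-GFP, 750–1000 cells/well, treated 16 h at 37 °C with compound (23 nl of library stock), in duplicate. After paraformaldehyde fixation and Hoechst stain, imaged at 20x; PNC prevalence scored by image analysis.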
IMPase cell inh = membrane-permeable compound that blocks inositol monophosphatase; P97697; CHO-M1 cells, IP1 accumulation, HTRF TR-FRET ratio; inhibition (IP1 accumulation), % at 46.1 µM; 120,000 tested, under 10 active; AID 901; active = well fitted curve in the direction sought with a large enough effect in the signal ratio, not every such curve was filed as active; inconclusive = small, poorly fitted or top-dose-only effect, or a change in a side signal; inactive = no such curve, though single readings can be large or run the other way; the % refers to the signal ratio;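 note: cells stimulated with carbachol in lithium chloride buffer; plate controls were DMSO basal wells for no effect and reference inhibitor wells for full effect; higher means more IMPase inhibition seen as more IP1 and lower FRET ratio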
Target sequence (P97697 whole entry, looked up): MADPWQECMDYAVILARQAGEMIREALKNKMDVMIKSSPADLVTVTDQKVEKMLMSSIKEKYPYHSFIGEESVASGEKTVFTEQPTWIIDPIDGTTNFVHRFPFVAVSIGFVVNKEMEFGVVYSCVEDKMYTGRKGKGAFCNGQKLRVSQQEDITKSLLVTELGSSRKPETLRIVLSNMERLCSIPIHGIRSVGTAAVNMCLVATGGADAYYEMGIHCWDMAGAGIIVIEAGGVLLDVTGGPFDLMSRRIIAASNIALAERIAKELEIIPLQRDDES
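Measured: the HTRF emission ratio (665/620 nm) plus the 620 nm donor channel, each fitted to the Hill equation to give AC50. Cells were CHO-M1 given compounds up to 46 uM and a 30 min carbachol stimulation at 37C.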
ALDH1A1 inh = ALDH1A1 (human) enzyme inhibition; P00352; 220,000 tested, 7.3% active; Purified ALDH1A1, NADH fluorescence, propionaldehyde substrate; Potency, µM (highest dose often 75.3 µM), without a hit: at the highest dose activity, negative = inhibition, most hits filed as inhibitors; AID 1030; active = well fitted inhibition curve with a large enough effect, not every such curve was filed as active; inconclusive = small, poorly fitted or top-dose-only effect, or another doubt; inactive = no such curve, though single readings can be large or run the other way;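 note: potency is the fitted concentration of half-maximal effect; plate controls were no enzyme wells and a reference inhibitor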
HPGD inh = inhibitors of human 15-hydroxyprostaglandin dehydrogenase (HPGD). P15428. purified HPGD, NADH fluorescence kinetic, PGE2 substrate. 150,000 tested, 4.3% active. AID 894. Potency, µM, inactives show top-dose activity change, negative = inhibition, actives largely listed as inhibitors; active = well fitted inhibition curve with a large enough effect, not every such curve was filed as active; inconclusive = small, poorly fitted or top-dose-only effect, or another doubt; inactive = no such curve, though single readings can be large or run the other way; note: potency is the fitted concentration of half-maximal effect
Target sequence (P15428 whole entry, looked up): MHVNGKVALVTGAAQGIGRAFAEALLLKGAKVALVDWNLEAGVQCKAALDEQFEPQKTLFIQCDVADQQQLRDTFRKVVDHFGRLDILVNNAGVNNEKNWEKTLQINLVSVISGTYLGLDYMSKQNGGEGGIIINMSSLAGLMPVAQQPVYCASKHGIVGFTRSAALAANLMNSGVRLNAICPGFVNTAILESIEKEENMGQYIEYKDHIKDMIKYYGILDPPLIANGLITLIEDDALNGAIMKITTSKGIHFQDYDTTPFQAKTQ
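NADH formation kinetics: reaction with 30 uM PGE2 and 1 mM NAD+ (final), 20 nM enzyme, Tris-HCl pH 8 with Tween 20, after 15 min compound preincubation at room temperature. Fluorescence change, last versus first of five reads.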
IMPase Li cell = membrane-permeable IMPase blocker, potentiated with lithium; CHO-M1 cells, IP1 TR-FRET (IP-One), carbachol + lithium; Potency, µM (doses to about 59.4 µM), for inactives: top-dose activity, negative = IMPase inhibition, hits mostly inhibitors; 210,000 tested, 0.35% active; AID 1457;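 note: IP1 builds up when IMPase is blocked and the TR-FRET signal falls; potency is the fitted concentration of half-maximal effect; plate controls were basal vehicle for no effect and high inhibitor control for full effect; nearly all actives have a fitted effect of over 50% in size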
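CHO cells stably expressing M1 receptor (2000/well) were cultured 16–30 h, then exposed to compounds with a small lithium addition for 30 min at 37C. IP1 was measured by TR-FRET competition; AC50 from Hill fits.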
ALOX12 inhib = inhibitors of human 12-lipoxygenase (ALOX12); P18054; purified 12-hLO, xylenol orange hydroperoxide absorbance; Potency, µM (series often up to 57.1 µM), inactives show top-dose activity change, negative = inhibition, usual class: inhibitors; 150,000 tested, 0.12% active; AID 1452; note: potency is the fitted concentration of half-maximal effect; nearly all actives have a fitted effect of over 55% in size
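150 nM 12hLO, 25 mM Hepes pH 7.0 + 0.01% Triton X-100; cpd preinc 15 min RT; 40 uM arachidonic acid, 30 min RT; Fe-XO 30 min; A573/A405 ratio as read-out.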
Numbers without * were called inactive; ? = inconclusive; . = no result shown; [ ] = dose if it differs, or a comment. Unless noted, calls come from the whole dose curve; as a rule, active = well fitted curve in the direction sought with a large enough effect; inconclusive = small, poorly fitted or top-dose-only effect, or another doubt; inactive = no such curve, though single readings can be large; an effect the other way counts as inactive or inconclusive. Unless noted, % is set by controls: 0 for no effect and ±100 for the full control effect.

SMILES	PNC inhibitor	IMPase cell inh	ALDH1A1 inh	HPGD inh	IMPase Li cell	ALOX12 inhib
Cc1[nH]nc2nc3c(c(OC(=O)c4ccccc4)c12)c(=O)n(C)c(=O)n3C	0	1	5%	-21%	-4%[38.3 µM]	1%
O=C(/C(Br)=C/Nc1cc(Cl)ccc1Cl)C(F)(F)F	?	.	16µM*	?	-7%	1%
Cc1ccccc1N1CC(O)(c2ccccc2)[N+]2=C1SCC2 (stereo not given)	-23	-16	13µM*	-3%	11%	-16%
COc1cccc(Oc2ccc(N/C=C/C(=O)C(C)(C)C)cc2)c1	31	.	10µM*	-26%	11%	2%
CN1CCN(c2ncc3ncc(=O)n(-c4ccccc4)c3n2)CC1	.	.	?	.	-13%	.
Cc1ccccc1CS(=O)(=O)c1nnc([C@H](CC(C)C)NC(=O)OC(C)(C)C)o1	44	12	0%	13µM*	15%[38.3 µM]	-9%
O=C(O)CCSc1nnc(-c2ccncc2)n1-c1ccccc1	-19	?	9%	-4%	0%	0%
CC(=C/c1ccco1)/C=N/NC(=O)Cc1cccn1C	42	15	25µM*	-26%	-2%	-6%
CCOC(=O)c1c(NC(=O)CC2SC(N)=NC2=O)sc(C)c1C (stereo not given)	.	.	0%	.	4%	.
O=Cc1ccc2noc(-c3ccc(Cl)cc3)c2c1	-9	-3	22µM*	-24%	18%[38.3 µM]	-14%
Cc1c(C(=O)N2CCOCC2)oc2c1C(=O)CC(C)(C)C2	?	4	-12%	-8%	2%[38.3 µM]	2%
O=C(C1CCCN(S(=O)(=O)c2ccc(F)cc2)C1)N(Cc1cccs1)C1CC1 (stereo not given)	-5	6	18µM*	-3%	25%[38.3 µM]	-19%
CN1CCN(c2ncc3ncc(=O)n(C[C@H]4CCCO4)c3n2)CC1	.	.	?	.	-5%	.
Cc1ccc(S(=O)(=O)N[C@@H]2COC(=O)C/C=C\[C@H](C)COC(=O)N[C@@H](C)C(=O)C/C=C\[C@H]2C)cc1	.	.	-15%[13.5 µM]	.	.	.
O=c1cnc2cnc(N3CCOCC3)nc2n1CCc1ccccc1	.	.	3%	.	10%	.
O=C(O)c1ccc(CN2C(=O)CSC2=S)cc1	?	2	13µM*	-21%	-2%[38.3 µM]	-5%
COc1cccc(NC(=O)Cc2ccccc2)c1	48	-8	-5%	-14%	-11%[38.3 µM]	6%
CCC(CC)C(=O)N1c2ccccc2C(C)(c2ccccc2)CC1(C)C (stereo not given)	.	-2	.	.	.	.
Cc1[nH]n(-c2ccccc2)c(=O)c1C(C[N+](=O)[O-])c1ccc(Br)cc1 (stereo not given)	-9	4	22µM*	?	37%[38.3 µM]	-16%
Cc1ccc2nc(-c3ccncc3)c(Nc3ccc(C(C)C)cc3)n2c1	.	4	.	.	.	.
CC1=NN(c2ccc(Cl)cc2)C(=O)C1C(c1ccccc1O)c1c(C)[nH]n(-c2ccc(Cl)cc2)c1=O (stereo not given)	-22	3	7.5µM*	7.9µM*	-4%	?
C=COCC1CN2C(CCC(C)C2c2ccc(Br)cc2)C(=O)O1 (stereo not given)	.	.	7%[13.5 µM]	.	.	.
O=S(=O)(CCSc1nc2ccccc2o1)Cc1ccccc1	?	8	20µM*	-14%	25%[38.3 µM]	6%
O=[N+]([O-])c1ccc(/C([O-])=C(/C(=S)NCc2ccco2)[n+]2ccccc2)cc1	.	.	7.9µM*	.	28%	.
c1ccc(Cn2nnnc2CN2CCN(c3ncccn3)CC2)cc1	-21	5	11µM*	-3%	8%[38.3 µM]	2%
SMILES	PNC inhibitor	IMPase cell inh	ALDH1A1 inh	HPGD inh	IMPase Li cell	ALOX12 inhib
C[C@H](O)Cn1cnc2c1c(=O)n(C)c(=O)n2C	.	-10[20.6 µM]	7%[20.9 µM]	-5%	-7%	5%[25.6 µM]
S=c1[nH]nc(C2CCCCC2)n1/N=C/c1cccs1	55	3	22µM*	13µM*	7%[38.3 µM]	-7%
COc1cc(C2c3[nH]c4ccccc4c3CC3C(=O)N4C(Cc5c([nH]c6ccccc56)C4c4cc(OC)c(OC)c(OC)c4)C(=O)N32)cc(OC)c1OC (stereo not given)	.	.	1%[13.5 µM]	.	.	.
O=C1CSC(=S)N1/N=C/c1ccc(Cl)c([N+](=O)[O-])c1	.	.	32µM*	.	.	.
Nc1cc(=O)[nH]c(=S)n1-c1ccccc1	10	6	-2%	-8%	13%[38.3 µM]	-9%
Cc1cc(C)c(C#N)c(SCC(=O)c2ccccc2)n1	.	.	22µM*	.	12%	.
CCOc1cccc(C2Oc3nc(SC)nnc3-c3ccccc3N2C(C)=O)c1OC (stereo not given)	.	3	.	.	.	.

Bioassay records as filed in PubChem BioAssay.
